Screening results as filed in PubChem BioAssay.
Shown are actives, neighbours in structure and some others; about 7.4% of the full set was active somewhere.
FLuc counter – counter-screen for miR-21 project: firefly luciferase inhibitors or activators | AID 588342 | 6.9% of 360,000 active | Potency, µM (top dose mostly 57.5 µM), for the others: top-dose activity change, negative = inhibition, actives largely listed as inhibitors | purified FLuc, Km substrates, luminescence inhibition;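 further: plate controls were vehicle for no effect and reference inhibitor for full effect; nearly all actives have a fitted effect of over 55% in size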
Target sequence (P08659 whole entry, looked up): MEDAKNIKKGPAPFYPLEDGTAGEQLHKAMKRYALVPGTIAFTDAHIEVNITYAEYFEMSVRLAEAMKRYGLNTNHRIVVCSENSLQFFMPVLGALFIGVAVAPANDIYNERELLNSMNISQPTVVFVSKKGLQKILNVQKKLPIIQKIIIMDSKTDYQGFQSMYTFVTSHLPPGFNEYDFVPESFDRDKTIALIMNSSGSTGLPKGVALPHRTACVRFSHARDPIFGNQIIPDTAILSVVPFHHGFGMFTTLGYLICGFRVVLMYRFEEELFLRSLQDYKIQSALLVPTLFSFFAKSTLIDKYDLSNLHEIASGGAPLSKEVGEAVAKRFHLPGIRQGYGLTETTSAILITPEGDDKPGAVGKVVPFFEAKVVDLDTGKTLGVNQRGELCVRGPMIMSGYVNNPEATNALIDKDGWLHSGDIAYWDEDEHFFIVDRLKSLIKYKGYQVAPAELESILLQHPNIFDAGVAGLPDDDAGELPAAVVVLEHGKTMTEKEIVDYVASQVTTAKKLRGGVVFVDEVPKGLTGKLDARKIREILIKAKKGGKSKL
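Purified P. pyralis luciferase, 10 nM final, with Km-level 10 uM D-luciferin and 10 uM ATP in 50 mM Tris acetate pH 7.5, 10 mM Mg acetate, 0.01% Tween-20, 0.05% BSA; 6-point qHTS titration about 60 µM downward; luminescence read.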
NPC1 promoter act – NPC1 promoter activation | Huh7 NPC1 promoter luciferase reporter, 24 h | Potency, µM (highest dose often 9.22 µM), for the others: at the top dose activation, actives largely listed as activators | 2.4% of 320,000 active; further: % of control where 0% means no effect; nearly all actives have a fitted effect of over 60% in size
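Readout is luciferase luminescence, reflecting NPC1 promoter activation in stably transfected Huh7 cells after 24 h compound exposure at 37 °C in reduced-serum medium with 10% FBS.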
Rab9 prom act – activates the Rab9 promoter | Huh7 Rab9 promoter-luciferase reporter, luminescence, 24 h | Potency, µM (top dose mostly 9.22 µM), for the others: top-dose activation, negative = inhibition, usual class: activators | 2.8% of 320,000 active | AID 485297; further: % of control where 0% means no effect; nearly all actives have a fitted effect of over 60% in size
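Luciferase signal after 10 min detection reagent at ambient indicates Rab9 promoter upregulation; stably transfected Huh7 cells were treated 24 h with compound in DMSO at 37 °C, 5% CO2.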
ELG1 genotox – inducers of genotoxicity in HEK293T ELG1-luciferase cells. 1.3% of 330,000 active. Potency, µM (series often up to 46 µM), without a hit: at the top dose activity change, positive = activation, hits mostly activators. AID 504466. HEK293T ELG1-luciferase reporter, luminescence, 16 h; further: % of control where 0% means no effect; nearly all actives have a fitted effect of over 60% in size
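DMSO vehicle served as control against compound-treated ELG1-luciferase HEK293T cells; exposure lasted 16 hr at 37 °C and 5% CO2, followed by ONE-Glo luminescence detection after 30 min.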
SMN2 splice up – enhancers of SMN2 splice variant expression | 2.8% of 210,000 active | Potency, µM (series often up to 46.1 µM), without a hit: top-dose activity change, positive = activation, usual class: activators | HEK293 SMN2-luciferase splicing reporter, luminescence, 30-36 h | AID 1458; further: % of control where 0% means no effect; nearly all actives have a fitted effect of over 55% in size
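HEK293 cells carry an SMN2 minigene-luciferase reporter in which exon 7 inclusion puts luciferase in frame. Cells were seeded at 2000 cells/well, attached for 10-12 hours, then exposed to compounds for 30-36 hours at 37C before ONE-Glo luminescence.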
Active calls of the source: *; ? = inconclusive; nt = not tested or not shown; [ ] = dose if it differs, or a comment. The call rests on the fitted dose curve; in most records, active means well fitted curve in the direction sought with a large enough effect; inconclusive means small, poorly fitted or top-dose-only effect, or another doubt; inactive means no such curve, though single readings can be large; an effect the other way counts as inactive or inconclusive. Potency means the concentration at half of the fitted maximal effect.

SMILES	FLuc counter	NPC1 promoter act	Rab9 prom act	ELG1 genotox	SMN2 splice up
NC(Cc1cnc[nH]1)C(=O)Nc1ccc2ccccc2c1 (stereo not drawn)	nt	nt	nt	nt	12.6µM*
O=C(COc1ccc(Cl)cc1)NCC(c1ccco1)S(=O)(=O)c1ccc(F)cc1 (stereo not drawn)	-9.5%	nt	nt	nt	nt
COc1ccc(-c2nnc(NC(=O)c3cccs3)s2)c(OC)c1	?	4.1%	0.3%	?	nt
Cc1ccc(S(=O)(=O)N2CCOCC2)cc1C(=O)OCc1nnc(-c2ccccc2)o1	-19.5%	1.2%	4.3%	-2.0%	nt
N#Cc1cc2cc3c(cc2nc1SCC(=O)N1CCCC1)OCCO3	2.9%	?	?	2.5%	nt
COc1ccccc1CN1CC[C@@]2(CCCN(S(=O)(=O)c3ccccc3)C2)C1	nt	nt	nt	nt	-5.9%
CN(C)c1ccc(-c2ccccc2)nn1	10.7µM*	1.58µM*	1.58µM*	8.2µM*	15.8µM*
COc1ccccc1-c1cc(C(=O)NCCc2ccccc2)no1	9.53µM*	?	3.55µM*	13µM*	25.1µM*
CCc1ccc(OCC(=O)N(Cc2ccc(C)o2)C2CCS(=O)(=O)C2)cc1 (stereo not drawn)	5.6%	nt	nt	nt	15.8%
Cc1ccc(-n2c(C)cc(/C=C3/SC(=O)N(CC(=O)N4CCOCC4)C3=O)c2C)nc1	1.51µM*	?	?	?	nt
COc1cc(OC)c(Nc2c3c(nc4nc(-c5cccs5)nn24)CCCC3)cc1Cl	23.9µM*	nt	nt	nt	nt
Cn1c(CN2CCCC2)nc2cc(NC(=O)c3ccco3)ccc21	?	23.9%	?	14.6µM*	?
COc1ccc(-c2ccc(-c3noc(-c4ccc(OC)c(OC)c4)n3)c(OC)n2)cc1	0.2%	-1.7%	3.3%	0.3%	-21.1%
CCCCOc1ccccc1C(=O)N(Cc1cccc(F)c1)C1CCS(=O)(=O)C1 (stereo not drawn)	-2.1%	nt	nt	nt	-5.2%
Cc1ccc(NC(=O)c2sc3ccccc3c2Cl)nc1	0.269µM*	3.55µM*	3.55µM*	?	0.631µM*
COc1ccc(CCC(=O)Nc2nc3ccccc3[nH]2)cc1	?	3.55µM*	2.24µM*	?	-1.2%
Oc1cccc(NC(=S)Nc2cccnc2)c1	1.0%	-0.2%	1.7%	0.3%	4.0%
Cc1ccc2nc3c(cc(C#N)c(=O)n3-c3nnc(SCc4ccccc4Cl)s3)c(=O)n2c1	1.9%	nt	nt	nt	4.0%
CC1(C)Cc2c(sc(NC(=O)C(=O)N3CCCC3)c2C(=O)O)CO1	-1.7%	0.8%	-5.3%	3.5%	nt
O=C(NCCc1nc2ccccc2[nH]1)Nc1ccccc1	-0.2%	3.8%	1.9%	-0.2%	-12.4%
CCOC(=O)C1CCCN(C(=O)c2cc(-c3ccc(F)cc3)nc3ccccc23)C1 (stereo not drawn)	15.1µM*	-1.7%	-4.5%	-8.9%	24.0%
Cc1ccc(NC(=O)NC2CCCCCCC2)cc1	7.57µM*	1.26µM*	2.24µM*	?	nt
Cc1cc(=O)[nH]c(SCC(=O)Nc2ccc3c(c2)OCCO3)n1	0.2%	-39.1%	-41.8%	-3.2%	nt
Cc1ccc(-c2cc(C(=O)Nc3cccnc3)c3ccccc3n2)o1	6.01µM*	-0.3%	15.7%	-0.4%	2.8%
COc1ccc(/C=N/OC(=O)Nc2ccc(Cl)cc2)c(OC)c1	12µM*	3.3%	13.7%	14.5%	nt
SMILES	FLuc counter	NPC1 promoter act	Rab9 prom act	ELG1 genotox	SMN2 splice up
CC(C)(C)C(=O)C1C(=O)c2ccccc2C1=O	nt	nt	nt	nt	-5.2%
COc1cccc(C2C(C(=O)Nc3ccc(Cl)cc3)=C(C)Nc3c(C(=O)Nc4ccccc4)cnn32)c1OC (stereo not drawn)	-5.9%	nt	nt	nt	3.5%
CCC/C=C(\CCC)C(NS(=O)(=O)c1ccc(Cl)cc1)c1ccccc1 (stereo not drawn)	nt	nt	nt	nt	-15.3%
Cc1ccc(-c2nc(C#N)c(NCCc3ccccn3)o2)cc1	?	3.55µM*	?	?	?
Cc1ccc(/C=N\Nc2cn[nH]c(=O)c2Cl)cc1	23.9µM*	29.3%	?	20.6µM*	17.9%
CCCCCCCC1=Cc2ccccc2C(C(C(=O)OC)C(=O)OC)N1C(=O)OC (stereo not drawn)	nt	nt	nt	nt	-7.7%[9.22 µM]
Cc1ccc(-c2noc(-c3ccccc3C(=O)N3CCCC3)n2)cc1	23.9µM*	10.5%	5.5%	?	-7.8%
CC(=O)/C(=C\c1ccccc1)CC(=O)O	nt	nt	nt	nt	-8.5%
COc1cccc(CNC(=O)CCc2cn(Cc3ccccc3Cl)c3ccccc23)c1	-9.4%	nt	nt	nt	nt
